Screening results as filed in PubChem.
This is a sample that favours compounds with a hit; in the whole collection about 7.1% have one here.
S2 tox: Viability Counterscreen for Primary qHTS for Inhibitors of ATXN expression; S2 cells (HEK-293 line with an ATXN2-luciferase reporter) viability, CellTiter-Fluor protease fluorescence, 24 h; Potency, µM (series often up to 56.7 µM), actives largely listed as cytotoxic; actives 0.49% (n = 400,000); also: nearly all actives have a fitted effect of over 40% in size
PINK1 modulator: A Quantitative High throughput Screen to Identify Chemical Modulators of PINK1 Expression. AID 624263, 2012. actives 0.2% (n = 410,000). PINK1 immunofluorescence, high-content cytometry, 24 h. Potency, µM (titrated, usually from 76.6 µM), actives largely listed as activators; active = well fitted activation curve with a large enough effect; inconclusive = small, poorly fitted or top-dose-only effect; cell line not stated here; also: nearly all actives have a fitted effect of over 65% in size
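Decision-based qHTS: stable cells, 24 h exposure to five compound concentrations, CCCP as control. Fixed cells stained for PINK1 plus nuclear, mitochondrial and cell markers, cytometer read.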
SW480 rereplic: A quantitative high throughput screen for small molecules that induce DNA re-replication in SW480 colon adenocarcinoma cells | SW480 DNA re-replication, Hoechst DNA content imaging, 48 h | Potency, µM (doses to about 46.1 µM), most hits filed as activators | actives 1.8% (n = 340,000) | AID 624297, 2012; also: nearly all actives have a fitted effect of over 55% in size
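SW480 cells exposed to compounds for 48 hr at 37 C, 5% CO2, then Hoechst-stained 40 min. Nuclear DNA content imaged by fluorescence scanning (405 nm excitation, 500-530 nm emission); re-replication scored as increased high-intensity nuclei.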
IL1B secr inh: qHTS for Inhibitors of Inflammasome Signaling: IL-1-beta AlphaLISA Primary Screen. THP-1 LPS/ATP IL-1B secretion, AlphaLISA, 16 h; active compounds read low. AID 743279, 2014. actives 4.7% (n = 360,000). activity change, % at 57.5 µM; in the data active = activity change below about -50%; inconclusive = mostly about -30% to -49%
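THP-1 cells pretreated 1 hr with compounds (up to 57.5 uM final), then stimulated with LPS (250 ng/mL final) plus ATP (1.25 mM final); secreted IL-1B measured by AlphaLISA after 16 hr, decreased signal indicating inhibition.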
MCF10A rereplic: A quantitative high throughput screen for small molecules that induce DNA re-replication in MCF 10a normal breast cells. actives 2.9% (n = 350,000). Potency, µM (doses to about 46.1 µM), hits mostly activators. MCF 10A DNA re-replication, Hoechst nuclear intensity, 48 h; also: nearly all actives have a fitted effect of over 50% in size
ATXN2 expr inh: Primary qHTS for Inhibitors of ATXN expression | actives 0.72% (n = 360,000) | HEK-293 ATXN2-luciferase reporter, luminescence, 24 h | Potency, µM (top dose mostly 57 µM), actives largely listed as inhibitors; also: nearly all actives have a fitted effect of over 55% in size
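ATXN2-luciferase reporter cells (luciferase flanked by upstream and downstream ATXN2 gene portions) were treated 24 h at 37 °C with compounds at up to 57 uM. SteadyGlo luminescence gave expression; GF-AFC fluorescence gave viability.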
Hits are given with their value; – = inactive; ? = inconclusive; · = no result shown; ! = not confirmed by another sample; [ ] = another dose, or the depositor's remark. Unless noted, calls follow the shape of the dose curve; as a rule, active = well fitted curve in the direction sought with a large enough effect; inconclusive = small, poorly fitted or top-dose-only effect, or another doubt; inactive = no such curve, though single readings can be large; an effect the other way counts as inactive or inconclusive.

SMILES | S2 tox | PINK1 modulator | SW480 rereplic | IL1B secr inh | MCF10A rereplic | ATXN2 expr inh
COc1cccc(C(=O)NNc2c3ccccc3nc3ccccc23)c1 | – | – | – | – | – | –
COc1ccccc1/C=C1\CCCC2=C1Nc1nnnn1C2c1ccccc1OC (stereo unspecified) | – | – | ? | -101.3 | ? | –
CC(C)c1ccc(/C=C2\SC(=O)N(CC(=O)NC3C=CS(=O)(=O)C3)C2=O)cc1 (stereo unspecified) | ? | – | – | -90 | – | ·
Cc1cc(C)c2nc(Nc3nc(-c4ccccc4)cc(=O)[nH]3)nc(C)c2c1 | – | – | – | ? | ? | –
NC1=NC[C@H](Cc2ccccc2)N1CCCCC1CCCCC1 | ? | – | –[9.22 µM] | ? | – | 25µM
COc1ccc(C(O)c2ncc(-c3ccccc3C)[nH]2)cc1 (stereo unspecified) | – | – | · | – | · | –
CCO[C@@H]1OC(C(=O)N2CCCCCCC2)=C[C@H](c2cn(C(C)=O)c3ccccc23)[C@H]1CCCO | ? | – | –[9.22 µM] | -53 | ? | –
COc1ccc(N2C(=O)CSC23C(=O)N2c4c(cccc43)C(C)=CC2(C)C)cc1 (stereo unspecified) | – | – | – | – | – | –
COc1ccc(NC(=O)C(C)n2c(C)c3cnn(-c4ccccc4)c(=O)c3c2C)cc1Cl (stereo unspecified) | – | – | · | · | · | –
Cc1cc(C(=O)N/N=C/c2ccc([N+](=O)[O-])s2)c2ccccc2n1 | ? | – | – | -79 | ? | ?
CC(C)(C)c1sc(N)nc1-c1ccccc1 | – | · | – | -102 | – | –
Cc1ccc(Cl)c(OCCCN(C)Cc2ccccc2)c1 | – | – | ? | -77.2 | – | –
CCCCc1nn2c(=O)cc(COC(=O)c3cccs3)nc2s1 | – | – | · | · | · | –
COc1cccc(CN(C)C(=O)c2cccc(NC(=O)CC3SC(N4CCCCC4)=NC3=O)c2)c1OC (stereo unspecified) | – | – | – | – | – | –
Cc1cc(OCC(=O)NCC(c2cccs2)N2CCOCC2)ccc1C(C)C (stereo unspecified) | – | – | – | -57 | – | –
CC(=O)Nc1ccc(Nc2nc(-c3cc4ccccc4oc3=O)cs2)cc1 | – | ? | – | – | ? | –
CC(C)(C)OC(=O)N1CCC(NC(=O)c2[nH]cnc2C(=O)Nc2cccc(Cl)c2)CC1 | · | – | – | -58.2 | – | –
O=C(/C=C/C=C/c1ccccc1)CC1(O)C(=O)N(CCc2ccccc2)c2ccccc21 (stereo unspecified) | – | – | – | -100 | ? | –
Cc1ccc2nc(N3CCCCCC3)c(CN(CC3CCCO3)C(=O)c3cncs3)cc2c1 (stereo unspecified) | ? | – | · | · | · | ·
COc1ccccc1CNC(=O)c1c(N)n(CCCN2CCOCC2)c2nc3ccccc3nc12 | – | – | ? | ? | ? | ?
O=C(C[C@H]1C[C@H](C(=O)N2CCCCC2)[C@@]2(CCc3ccccc3)c3[nH]c4ccc(Cl)cc4c3CCN2C1=O)NCCCn1ccnc1 | · | – | – | -58 | ? | ?
COc1ccc(CC(=O)Nc2sc3c(c2C(=O)Nc2cccc(C)c2)CCCCC3)cc1 | · | – | · | · | · | ·
CC1=Nc2cc(C(=O)NCCCOC(C)C)ccc2Sc2ccc(C)cc21 | – | – | 6.5µM | – | 9.2µM | –
CC(C)(C)c1ccc(C(=O)N2CCN(CCNC(=O)C(=O)NCc3ccc(Cl)cc3)CC2)cc1 | – | – | ? | -67 | ? | –
Cc1ccc2oc(/N=C(\N)NC(=O)C3CC3)nc2c1 | ? | – | 9.2µM | – | ? | ·
SMILES | S2 tox | PINK1 modulator | SW480 rereplic | IL1B secr inh | MCF10A rereplic | ATXN2 expr inh
O=[N+]([O-])c1ccc(Sc2ncccn2)c([N+](=O)[O-])c1 | ? | – | ? | · | 18.4µM | ?
CCOc1ccc(OCCC(=O)Nc2ccc(N3CCOCC3)cc2N2CCOCC2)cc1 | – | – | · | – | · | ·
COc1ccccc1-c1cc2c(c(OC)c1)OCCN(CCC(C)c1ccc(C)o1)C2 (stereo unspecified) | – | – | · | · | · | ·
COC(=O)C1=C(COc2ccc(F)cc2)NC(=O)NC1c1ccc(C)cc1C (stereo unspecified) | – | 11µM | – | – | – | –
C=CCn1c(O)c(N=O)c2ccccc21 | – | – | – | ? | – | –
CN(C)S(=O)(=O)c1ccc2c(c1)N(CC(=O)NCc1ccccc1)C(=O)C1CCCCN21 (stereo unspecified) | – | – | · | · | · | –
O=C(Cc1ccc(F)cc1)N1CCN=C1SCc1ccc([N+](=O)[O-])cc1 | – | – | – | -64.4 | – | –
O=C(Oc1cc2oc(=O)cc(-c3ccccc3)c2cc1Cl)C1CCCCC1 | · | – | ? | – | ? | –
CCOC(=O)c1c(NC(=O)CSc2cn(CCNC(=O)c3ccc(OC)c(OC)c3)c3ccccc23)sc2c1CCC2 | – | – | · | · | · | –
O=C(/C=C/c1ccccc1Cl)Nc1cccc(S(=O)(=O)NC2=NCCCCC2)c1 | ? | – | – | -64 | – | –
Cc1ccc(NC(=O)NC2(C(=O)NCc3ccccc3)CCCCC2)cc1 | – | · | – | – | – | –
Cc1ccc(C(=O)Nc2ncc(Cc3ccc(SC(F)F)cc3)s2)cc1 | ? | – | 0.73µM | – | ? | –
CCOc1ccc(N(CC(=O)Nc2ccc3c(c2)OCO3)S(=O)(=O)c2ccccc2)cc1 | – | – | · | · | · | –
COc1ccc(C#Cc2cccc(-c3nc(C(=O)NCc4ccc(Oc5ccccc5)cc4)cc4c3[C@@H](CCO)N(S(=O)C(C)(C)C)C4)c2)cc1OC (stereo partly specified) | 31.6µM | – | · | – | · | ?
Clc1ccc(-c2ccc(C=Nc3ccc(N4CCOCC4)cc3)o2)c(Cl)c1 | – | – | – | – | – | –
CO[C@H]1C=CO[C@@]2(C)Oc3c(C)c(O)c4c(O)c(c(C=NN5CCN(C)CC5)c(O)c4c3C2=O)NC(=O)C(C)=CC=C[C@H](C)[C@H](O)[C@@H](C)[C@@H](O)[C@@H](C)[C@H](OC(C)=O)[C@H]1C | · | · | · | · | · | –
CC(C)Cn1cnc2c(SCc3ccccc3)nc(N)nc21 | – | – | – | -50 | – | –
O=C(O)c1ccc(N/N=C/c2cc3ccccc3nc2Cl)cc1 | – | – | ? | – | 8.2µM | ·
